Screens from PubChem.
Only some compounds are listed: those with a hit (about 8.7% of all), similar ones and a draw of the others.
VACV mCherry inh – qHTS for Stage-Specific Inhibitors of Vaccinia Orthopoxvirus: mCherry Reporter Primary qHTS | Vaccinia virus mCherry reporter infection, fluorescence | Potency, µM (highest dose often 36.5 µM), most hits filed as inhibitors | actives 0.63% (n = 310,000); calls by dose curve; tested in A549 cells; further: nearly all actives have a fitted effect of over 35% in size
Pf growth 96h – Primary qHTS for delayed death inhibitors of the malarial parasite plastid, 96 hour incubation | P. falciparum luciferase reporter growth, 96 h | Potency, µM (top dose mostly 28.7 µM), actives largely listed as inhibitors | actives 6.9% (n = 320,000)
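Compounds incubated with erythrocytes infected by luciferase-expressing P. falciparum (2% hematocrit, 0.05% parasitemia final) for 96 hours, 37 C in 5% CO2. Growth inhibition scored as decreased luciferase luminescence.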
Pf growth 48h – Primary qHTS for delayed death inhibitors of the malarial parasite plastid, 48 hour incubation | P. falciparum luciferase growth in erythrocytes, 48 h | Potency, µM (series often up to 28.7 µM), usual class: inhibitors | actives 5.9% (n = 310,000)
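Read-out is firefly luciferase luminescence from an integrated reporter in P. falciparum, so falling signal marks reduced parasite growth. Infected erythrocytes were at 2% hematocrit and 0.1% parasitemia (final) in Albumax-supplemented RPMI 1640.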
AMA1-RON2 inh – qHTS for Inhibitors of AMA1-RON; Towards Development of Antimalarial Drug Lead: Primary Screen; Potency, µM (highest dose often 58.2 µM), most hits filed as inhibitors; AID 720542, 2013; actives 0.2% (n = 360,000); Plasmodium falciparum AMA1 (3D7) - RON2 peptide interaction; AlphaScreen AMA1-biotinylated RON2 peptide binding; further: nearly all actives have a fitted effect of over 45% in size
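AMA1 (3D7) with his tag at 25 nM final met compounds first, then biotinylated RON2 peptide at 25 nM; detection used donor plus acceptor beads, 10 µg/mL apiece, read by AlphaScreen after 30 min at room temperature.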
Vaccinia Venus – qHTS for Stage-Specific Inhibitors of Vaccinia Orthopoxvirus: Venus Reporter Primary qHTS. Potency, µM (series often up to 36.5 µM), actives largely listed as inhibitors. AID 720580, 2013. actives 0.46% (n = 330,000). Vaccinia virus Venus reporter expression, fluorescence; calls by dose curve; tested in A549 cells; further: nearly all actives have a fitted effect of over 30% in size
Of the large screens only hits and unclear results are named; the others gave an inactive call. Unless noted, the call rests on the fitted dose curve; in most records, active means well fitted curve in the direction sought with a large enough effect; inconclusive means small, poorly fitted or top-dose-only effect, or another doubt; inactive means no such curve, though single readings can be large; an effect the other way counts as inactive or inconclusive.

COc1ccc(NC(c2ccc(F)cc2)c2nnc(-c3ccccc3Cl)o2)cc1Cl (centres undefined)	none (no result: Pf growth 96h, Pf growth 48h, AMA1-RON2 inh)
CCOC(=O)c1cc(C)n(Cc2cccc(OC)c2OC)c1C	Pf growth 96h 2.3µM, Pf growth 48h inconclusive (no result: VACV mCherry inh, Vaccinia Venus)
CC(=O)Nc1ccc(N/C(N)=N/c2nc(C)cc(C)n2)cc1	Pf growth 96h inconclusive, Pf growth 48h inconclusive
CCc1ccc(S(=O)(=O)c2c[nH]c3cc(OC)c(OC)cc3c2=O)cc1	none (no result: Pf growth 96h, Pf growth 48h, AMA1-RON2 inh)
Cc1ccc(NC(=O)CC2S/C(=N/N=C3/NC(=O)CS3)NC2=O)cc1 (centres undefined)	none
FC(F)(F)c1cccc(N2CCN(Cc3cccnc3)CC2)c1	Pf growth 96h 4.65µM, Pf growth 48h inconclusive (no result: VACV mCherry inh, Vaccinia Venus)
CCCN1C(=O)c2ccc(C(=O)Nc3cc(C)on3)cc2C1=O	none (no result: VACV mCherry inh, Vaccinia Venus)
CN(C)c1oc(-c2ccccc2Cl)nc1S(=O)(=O)c1ccccc1	VACV mCherry inh inconclusive, Pf growth 96h 6.57µM (no result: Pf growth 48h)
CCOC(=O)CSCC(=O)Nc1c(C(=O)C2CC2)oc2ccccc12	Pf growth 96h 5.9µM
Cc1cc(C)c2c(CC(=O)Nc3nnc(CC(C)C)s3)coc2c1	none (no result: Pf growth 96h, Pf growth 48h, AMA1-RON2 inh)
Cc1ccc(NC(=O)c2cc3c(-c4ccccc4)nn(-c4ccccc4)c3s2)cc1	none (no result: Pf growth 96h, Pf growth 48h, AMA1-RON2 inh)
COc1cc(/C=C(\C#N)c2nc3ccccc3[nH]2)ccc1OCc1ccccc1F	none (no result: Pf growth 96h, Pf growth 48h, AMA1-RON2 inh)
CCOc1cccc(CN2CCN(c3cccc(C(F)(F)F)c3)CC2)c1O	Pf growth 48h 2.33µM (no result: VACV mCherry inh, Pf growth 96h, Vaccinia Venus)
O=C1C2C3C=CC(C3)C2C(=O)N1c1ccc2ccccc2n1 (centres undefined)	none (no result: VACV mCherry inh)
CS(=O)(=O)N(CC(=O)N1CCN(C(c2ccccc2)c2ccccc2)CC1)C1CCCCC1	Pf growth 96h 2.6µM (no result: VACV mCherry inh, Pf growth 48h, Vaccinia Venus)
CCCS(=O)(=O)c1ccc(COC(=O)Cc2ccc([N+](=O)[O-])cc2)cc1	Pf growth 96h 2.94µM (no result: VACV mCherry inh, Vaccinia Venus)
CCc1nnc(NC(=O)c2cccc(C(=O)Nc3nnc(CC)s3)n2)s1	Pf growth 96h 9.28µM
CN1CCCC(CNC(=O)c2cnn(-c3ncc4c(n3)-c3ccccc3CC4)c2C2CC2)C1 (centres undefined)	none (no result: Pf growth 96h, Pf growth 48h, AMA1-RON2 inh)
CCOC(=O)C1CCCCN1Cc1cccc(OC)c1OC (centres undefined)	none (no result: Pf growth 48h)
CCCn1c(CN2CCN(C(=O)OCC)CC2)nc2c1c(=O)n(C)c(=O)n2C	none
CCOc1ccc(C(c2c(O)cc(C)n(CCOC)c2=O)N2CCN(c3ccccc3F)CC2)cc1 (centres undefined)	none (no result: Pf growth 96h, Pf growth 48h, AMA1-RON2 inh)
Cc1nc(N2CCCCC2)c2c(C)c(C(=O)Nc3cccc(C(F)(F)F)c3)sc2n1	Pf growth 48h 2.6µM (no result: VACV mCherry inh, Vaccinia Venus)
NNC(=O)c1oc2nc(-c3ccc(Cl)cc3)cc(-c3ccccc3)c2c1N	Pf growth 96h 2.6µM, Pf growth 48h 4.1µM
CC(=O)Nc1ccc(SC[C@H](Cc2ccccc2)N2CCN(CC(C)C)CCC2=O)cc1	Pf growth 96h 4.7µM, Pf growth 48h 7.4µM
CCC(C(=O)NC1CCCCCC1)n1nc(C)c2c(C)n(-c3ccccc3)nc2c1=O (centres undefined)	Pf growth 96h 10.4µM, Pf growth 48h inconclusive
Cc1ccc(S(=O)(=O)N2CCC(C(=O)Nc3ccc(S(=O)(=O)N4CCCC4)cc3)CC2)cc1	Pf growth 96h 4.7µM, Pf growth 48h 13µM
CN1C[C@@H]2C(c3ccccc3)C3(c4ccccc4)CC2(C3)[C@H]1c1ccccc1 (some centres undefined)	Pf growth 96h inconclusive, Pf growth 48h inconclusive, AMA1-RON2 inh inconclusive
CCN(CC)CCn1nc2c3c(cccc3c1=O)-c1ccccc1-2	Pf growth 48h 4.15µM (no result: VACV mCherry inh, Vaccinia Venus)
COc1ccc(-c2noc(N3CCN(c4ccc(C)cc4)C(C)C3)n2)cc1OC (centres undefined)	none (no result: Pf growth 96h, Pf growth 48h, AMA1-RON2 inh)
CCOC(=O)C1CCCN(C(=O)c2cccc(S(=O)(=O)N(C)c3ccc(C)cc3)c2)C1 (centres undefined)	Pf growth 96h inconclusive, Pf growth 48h 13.1µM (no result: VACV mCherry inh, Vaccinia Venus)
O=C(OCC1CCCO1)c1ccc2c(c1)N(Cc1ccccc1)C(=O)c1ccccc1S2(=O)=O (centres undefined)	none (no result: Pf growth 96h, Pf growth 48h, AMA1-RON2 inh)
Cc1ccc(C2C(/C=C3/SC(=S)NC3=O)=C(c3cccs3)Oc3ccccc32)cc1 (centres undefined)	Pf growth 96h 9.3µM (no result: Pf growth 48h)
COc1ccc(C(=O)Nc2ccccc2C(=O)OCc2cc(=O)n3nc(C4CC4)sc3n2)cc1	none (no result: Pf growth 96h, Pf growth 48h, AMA1-RON2 inh)
Cc1oc(C(=O)O)cc1COc1ccc2c(C)cc(=O)oc2c1	Pf growth 96h 2.08µM, Vaccinia Venus inconclusive
COc1ccc(-c2noc(CN(C)Cc3ccccc3)n2)c(OC)c1OC	Pf growth 96h 3.7µM (no result: VACV mCherry inh, Vaccinia Venus)
CCC1=C(OC(=O)N(CC)CC)N2C(=O)OC(=NCc3ccccc3)[C@]2(C)[C@H]2C1=CC[C@H]1C(=O)N(CC)C(=O)[C@H]12	VACV mCherry inh inconclusive, Pf growth 96h inconclusive, Pf growth 48h 12µM
CCN(CC)S(=O)(=O)c1ccc(N2CCOCC2)c(NC(=O)c2ccc3c(c2)OCCO3)c1	Pf growth 96h inconclusive, Pf growth 48h inconclusive
COc1ccc(Cl)cc1NC(=O)Cn1c(=O)n(Cc2nc(C)no2)c(=O)c2ccccc21	none (no result: Pf growth 96h, Pf growth 48h, AMA1-RON2 inh)
CC(C)COCC(CN(Cc1ccccc1)c1ccccc1)N1CCCC1 (centres undefined)	Pf growth 96h inconclusive, Pf growth 48h 10.7µM, Vaccinia Venus inconclusive
